From PubChem BioAssay (NCATS)
Calls of active or inactive are those of the source. Calls come from the whole dose curve; as a rule, active = well fitted curve in the direction sought with a large enough effect; inconclusive = small, poorly fitted or top-dose-only effect, or another doubt; inactive = no such curve, though single readings can be large or run the other way.

biological target: Alpha-galactosidase (Coffea arabica) (UniProt Q42656); assay: Counterscreen for Glucocerebrosidase Inhibitors: qHTS Assay for Coffee Bean alpha-Galactosidase at pH 4.5 (AID 957); details: purified coffee bean alpha-galactosidase, fluorogenic substrate; series mostly up to 76.9 µM
How it was run: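 Green coffee bean enzyme (2 nM final) was incubated with compounds (0.7 nM to 77 uM) and 4-methylumbelliferyl alpha-D-galactopyranoside (80 uM final) in 50 mM citric acid, 0.005% Tween-20, pH 4.5, 20 min at room temperature; AC50 from Hill fits.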

Sequence of Alpha-galactosidase (Coffea arabica) (Q42656 whole entry, looked up): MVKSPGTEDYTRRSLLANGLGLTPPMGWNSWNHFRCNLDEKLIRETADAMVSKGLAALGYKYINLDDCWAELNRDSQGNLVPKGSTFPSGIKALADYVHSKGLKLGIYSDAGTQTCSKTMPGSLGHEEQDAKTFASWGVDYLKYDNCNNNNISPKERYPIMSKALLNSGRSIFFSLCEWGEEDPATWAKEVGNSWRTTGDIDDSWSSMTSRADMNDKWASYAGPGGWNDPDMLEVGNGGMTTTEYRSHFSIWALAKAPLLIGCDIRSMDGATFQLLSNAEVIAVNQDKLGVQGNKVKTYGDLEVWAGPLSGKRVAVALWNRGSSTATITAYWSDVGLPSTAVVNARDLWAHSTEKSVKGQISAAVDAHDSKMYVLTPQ

Question: For `O=C1NC(=O)C(c2ccccc2)(c2ccccc2)N1`, which outcome is on record?
Answer: The outcome was “inactive”.

Question: How did the outcome turn out when `O=C(c1ccc(OCCN2CCCCC2)cc1)c1c(-c2ccc(O)cc2)sc2cc(O)ccc12` was run?
Answer: Its outcome is “inactive”.

Question: `CC(C)NCC(O)COc1cccc2[nH]ccc12` (stereo unspecified) was tested. Which outcome did it give?
Answer: The outcome was “inactive”.

Question: How did the outcome turn out when `CCCNC(=O)NS(=O)(=O)c1ccc(Cl)cc1` was run?
Answer: Its outcome is “inactive”.

Question: Which outcome does the source give for `COc1ccc(Cl)cc1C(=O)NCCc1ccc(S(=O)(=O)NC(=O)NC2CCCCC2)cc1` here?
Answer: The outcome was “inactive”.

Question: `CN(C)CC/C=C1\c2ccccc2COc2ccccc21` was tested. Which outcome did it give?
Answer: Its outcome is “inactive”.

Question: How did the outcome turn out when `CN/C(=C\[N+](=O)[O-])NCCSCc1ccc(CN(C)C)o1` was run?
Answer: The outcome was “inactive”.

Question: For `CCN(CC)C(=S)SSC(=S)N(CC)CC`, which outcome is on record?
Answer: Its outcome is “inactive”.

Question: For `CN(C)C(=O)C(CCN1CCC(O)(c2ccc(Cl)cc2)CC1)(c1ccccc1)c1ccccc1`, which outcome is on record?
Answer: The outcome was “inactive”.

Question: `CN1CCN(C2=Nc3ccccc3Oc3ccc(Cl)cc32)CC1` was tested. Which outcome did it give?
Answer: The outcome was “inactive”.

Question: `O=C1CCc2cc(OCCCCc3nnnn3C3CCCCC3)ccc2N1` was tested. Which outcome did it give?
Answer: Its outcome is “inactive”.

Question: Which outcome does the source give for `NC(=O)NO` here?
Answer: The outcome was “inactive”.

Question: For `CC(=O)N[C@@H](CS)C(=O)O`, which outcome is on record?
Answer: The outcome was “inactive”.

Question: `OCCN1CCN(CCCN2c3ccccc3Sc3ccc(Cl)cc32)CC1` was tested. Which outcome did it give?
Answer: Its outcome is “inactive”.

Question: How did the outcome turn out when `C[C@](N)(Cc1ccc(O)c(O)c1)C(=O)O` was run?
Answer: Its outcome is “inactive”.

Question: Which outcome does the source give for `CN(C)CCC[C@@]1(c2ccc(F)cc2)OCc2cc(C#N)ccc21` here?
Answer: The outcome was “inactive”.

Question: Which outcome does the source give for `Cc1oncc1C(=O)Nc1ccc(C(F)(F)F)cc1` here?
Answer: The outcome was “inactive”.

Question: `CCCN(CCC)CCc1cccc2c1CC(=O)N2` was tested. Which outcome did it give?
Answer: Its outcome is “inactive”.

Question: How did the outcome turn out when `NC[C@H](O)c1ccc(O)c(O)c1` was run?
Answer: Its outcome is “inactive”.

Question: For `CN1CCN(CCCN2c3ccccc3Sc3ccc(C(F)(F)F)cc32)CC1`, which outcome is on record?
Answer: The outcome was “inactive”.

Question: For `Cn1cnc([N+](=O)[O-])c1Sc1ncnc2nc[nH]c12`, which outcome is on record?
Answer: Its outcome is “inactive”.
